Test results from PubChem BioAssay (Tox21).
Where “and” joins values, the source holds several entries; their conditions need not be identical. Identical values can stand only once. Results filed as inconclusive are left out. Some compounds were tested as several samples or in several runs, with calls that do not always agree. Calls of active or inactive are those of the source. Unless noted, the call rests on the fitted dose curve; in most records, active means well fitted curve in the direction sought with a large enough effect in the repeat runs; inconclusive means weak or mixed curves; inactive means no such curve, though single readings can be large; an effect the other way counts as inactive or inconclusive.

Key:
[1] = qHTS assay to identify small molecule agonists of the RXR signaling pathway - cell viability counter screen (AID 1159529); further: nearly all actives have a fitted effect of over 50% in size; further: potency means the concentration at half of the fitted maximal effect
In short: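 CellTiter-Glo luminescence gave viability in the wells also read for beta-lactamase. Cells (RXR-alpha-UAS-bla HEK 293T, 2% charcoal-stripped FBS medium) had 5 hr plating, then 16 hr compound exposure at 37 C; tetraoctyl ammonium bromide served as positive control.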

[2] = qHTS assay to identify small molecule antagonists of the retinoid acid receptor (RAR) signaling pathway - cell viability counter screen (AID 1159551); further: nearly all actives have a fitted effect of over 35% in size; further: potency means the concentration at half of the fitted maximal effect
In short: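 ATP-based viability, C3RL4 cells, 6 h at 37 C with 1 uM final retinol co-added after compound; luminescence read 30 min post CellTiter-Glo, RT.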

[3] = qHTS assay to identify small molecule antagonists of the retinoic acid receptor (RAR) signaling pathway (AID 1159552; further: nearly all actives have a fitted effect of over 50% in size; further: potency means the concentration at half of the fitted maximal effect)
In short: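 Luminescent RARE reporter read-out in C3RL4 cells: 6 hr co-treatment at 37 C of test compounds with retinol at 1 uM final. Cells plated overnight beforehand; luciferase reagent incubated 30 min at room temperature before reading.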

[4] = qHTS assay to identify small molecule agonists of the retinoic acid receptor (RAR) signaling pathway (AID 1159553); conditions: C3RL4 RARE luciferase reporter, agonist, 6 h; activation: at 73.3 µM (top of the series) unless noted
In short: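 Quantitative high-throughput format: the Tox21 10K library was tested on C3RL4 RARE-luciferase cells for 6 hr at 37 C and 5% CO2, with luminescence measured after a 30 min room-temperature reagent step.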

[5] = qHTS assay to identify small molecule antagonists of the estrogen related receptor (ERR) signaling pathway from Tox21 library - cell viability counter screen (AID 1224834); further: nearly all actives have a fitted effect of over 30% in size; further: potency means the concentration at half of the fitted maximal effect
In short: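 Compounds in DMSO were pinned onto ERR cells that had been incubated for 6 h, and the plates were held at 37 C for 17.5 h. CellTiter-Fluor reagent was then added and fluorescence was measured after 30 min.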

[6] = target: Luciferin 4-monooxygenase (Photinus pyralis) (UniProt P08659); experiment: qHTS assay to identify small molecule inhibitors of firefly luciferase (AID 1224835); further: nearly all actives have a fitted effect of over 25% in size; further: potency means the concentration at half of the fitted maximal effect
Luciferin 4-monooxygenase (Photinus pyralis), sequence (P08659 whole entry, looked up): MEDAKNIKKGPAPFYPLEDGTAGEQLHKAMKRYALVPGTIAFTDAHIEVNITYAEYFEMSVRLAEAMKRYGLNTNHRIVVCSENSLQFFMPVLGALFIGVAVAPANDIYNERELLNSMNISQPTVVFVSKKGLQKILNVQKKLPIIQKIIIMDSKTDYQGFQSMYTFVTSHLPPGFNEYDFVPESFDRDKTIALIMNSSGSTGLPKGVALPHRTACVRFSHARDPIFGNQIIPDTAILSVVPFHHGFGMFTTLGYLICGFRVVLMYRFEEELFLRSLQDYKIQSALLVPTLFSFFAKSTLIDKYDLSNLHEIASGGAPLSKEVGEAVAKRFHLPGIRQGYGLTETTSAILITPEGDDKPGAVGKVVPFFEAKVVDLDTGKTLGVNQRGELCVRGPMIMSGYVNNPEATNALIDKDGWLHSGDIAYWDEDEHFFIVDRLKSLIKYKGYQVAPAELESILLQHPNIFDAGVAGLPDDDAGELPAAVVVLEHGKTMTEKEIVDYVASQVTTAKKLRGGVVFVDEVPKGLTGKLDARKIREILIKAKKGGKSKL
In short: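 Biochemical qHTS: compounds run as interplate titrations against purified firefly enzyme, with D-luciferin and ATP each at its KM concentration. Light output recorded by CCD imaging.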

[7] = qHTS assay to identify small molecule agonists of the constitutive androstane receptor (CAR) signaling pathway - cell viability counter screen (AID 1224836); further: nearly all actives have a fitted effect of over 45% in size
In short: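 Cell viability multiplexed with the CAR agonist screen: CellTiter-Fluor fluorescence after 23 hr at 37 C. HepG2-CYP2B6-hCAR cells got compounds at 15 concentrations with PK11195 at 0.75 uM final.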

[8] = qHTS assay to identify small molecule antagonists of the constitutive androstane receptor (CAR) signaling pathway - cell viability counter screen (AID 1224837); further: nearly all actives have a fitted effect of over 45% in size; further: potency means the concentration at half of the fitted maximal effect
In short: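 Cells are seeded, rested 4 hr at 37 C/5% CO2, dosed with compound (15-point series) and 50 nM CITCO, incubated a further 23 hr, and then CellTiter-Fluor reagent is added before fluorescence is read. The line is HepG2 with stable hCAR and CYP2B6-2.2kb.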

[9] = target: Nuclear receptor subfamily 1 group I member 3 (Homo sapiens) (UniProt Q14994); experiment: qHTS assay to identify small molecule agonists of the constitutive androstane receptor (CAR) signaling pathway (AID 1224839); further: nearly all actives have a fitted effect of over 15% in size; further: potency means the concentration at half of the fitted maximal effect;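 on activation: HepG2 cells stably carrying human CAR and a CYP2B6 luciferase reporter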
Nuclear receptor subfamily 1 group I member 3 (Homo sapiens), sequence (Q14994 whole entry, looked up): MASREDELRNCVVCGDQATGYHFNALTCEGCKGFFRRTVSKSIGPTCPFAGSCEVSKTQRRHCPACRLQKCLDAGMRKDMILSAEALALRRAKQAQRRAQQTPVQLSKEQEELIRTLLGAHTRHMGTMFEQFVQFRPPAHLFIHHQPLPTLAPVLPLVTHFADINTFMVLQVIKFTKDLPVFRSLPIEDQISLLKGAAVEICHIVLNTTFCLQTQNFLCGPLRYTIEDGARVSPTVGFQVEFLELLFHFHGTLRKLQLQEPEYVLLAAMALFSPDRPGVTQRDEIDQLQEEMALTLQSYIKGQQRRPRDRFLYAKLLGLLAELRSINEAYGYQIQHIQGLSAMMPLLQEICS
In short: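 Luminescent ONE-Glo read-out after 24 hr, 37 C exposure of double-stable HepG2-CYP2B6-hCAR reporter cells to a 15-point compound series, in the presence of 0.75 uM PK11195 (final).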

[10] = qHTS assay to identify small molecule antagonists of the estrogen related receptor signaling pathway with the pleiotropic PPARgamma coactivator (PGC) from Tox21 10K library - cell viability counter screen (AID 1224840; active means well fitted cell-killing curve with a large enough effect in the repeat runs, not every such curve was filed as active; further: nearly all actives have a fitted effect of over 40% in size)
In short: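 Cell viability is measured by CellTiter-Fluor fluorescence in PGC/ERR cells that receive compounds after a 6-hour attachment period and are then incubated 17.5 hours at 37 C.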

[11] = qHTS assay to identify small molecule antagonists of the estrogen related receptor (ERR) signaling pathway - cell viability counter screen (AID 1224818);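 further: viability measured after 17.5 h of compound exposure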
In short: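 Quantitative high-throughput viability counter screen in ERR cells. Compounds (DMSO) incubated 17.5 h at 37 C; read-out was CellTiter-Fluor fluorescence.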

[12] = qHTS assay to identify small molecule antagonists of the estrogen related receptor (ERR) signaling pathway (AID 1224819;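 further: luminescence from an ERR-driven luciferase reporter measured with One-Glo reagent; nearly all actives have a fitted effect of over 50% in size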)
In short: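 ERR reporter cell line (NTP) plated at 2,000 cells/well, settled 6 h at 37C/5% CO2, then exposed to LOPAC compounds for 18 h at 37C. One-Glo luciferase luminescence read after 30 min at room temperature.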

[13] = qHTS assay to identify small molecule agonists of the estrogen related receptor (ERR) signaling pathway (AID 1224820)
In short: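 Following a 6 h settling period, 2,000 ERR cells per well receive DMSO-dissolved compounds by pin tool and incubate 18 h at 37 C; agonist activity is scored from One-Glo luminescence read 30 min post-addition.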

[14] = system: estrogen-related receptor alpha (ERRalpha) with PGC-1alpha coactivator, human; experiment: qHTS assay to identify small molecule antagonists of the estrogen related receptor signaling pathway with the pleiotropic PPARgamma coactivator (PGC) (AID 1224821; calls by dose curve;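 further: lower luminescence signal means antagonism of PGC/ERR signalling; nearly all actives have a fitted effect of over 50% in size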)
In short: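 Screening used NTP's PGC/ERR cells, dosed via pin tool with compound in DMSO alongside positive and negative controls. After 18 h at 37 C, One-Glo reagent sat 30 min at room temperature before luminescence detection.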

[15] = qHTS assay to identify small molecule antagonists of the estrogen related receptor signaling pathway with the pleiotropic PPARgamma coactivator (PGC) cell viability counter screen (AID 1224822)
In short: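 Cytotoxicity in the PGC/ERR cell line is assessed with CellTiter-Fluor, read as fluorescence intensity 30 min after reagent addition, following 17.5 h compound treatment at 37 C.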

[16] = qHTS assay to identify small molecule agonists of the estrogen related receptor signaling pathway with the pleiotropic PPARgamma coactivator (PGC) (AID 1224823)
In short: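 In this quantitative high-throughput screen, an 18 h, 37 C treatment of PGC/ERR cells with compounds in DMSO preceded a One-Glo luminescence read taken after 30 min at room temperature.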

[17] = target: Nuclear receptor subfamily 1 group I member 3 (Homo sapiens) (UniProt Q14994); experiment: qHTS assay to identify small molecule antagonists of the constitutive androstane receptor (CAR) signaling pathway (AID 1224838);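 further: HepG2 cells stably expressing hCAR with CYP2B6 luciferase reporter stimulated by CITCO; nearly all actives have a fitted effect of over 40% in size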; further: potency means the concentration at half of the fitted maximal effect
In short: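 Luminescence from a CYP2B6-2.2kb promoter reporter in hCAR-expressing HepG2 cells reflects CAR signaling. Cells received compounds at 15 concentrations and 50 nM CITCO (final), then incubated 24 h at 37 C/5% CO2.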

[18] = qHTS assay to identify small molecule antagonists of the estrogen related receptor signaling pathway with the pleiotropic PPARgamma coactivator (PGC) from Tox21 10K library (AID 1224841; call rule not given here; further: potency means the concentration at half of the fitted maximal effect)
In short: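 Cells stably carrying the PGC/ERR reporter, seeded at 2,000 per well, received pin-transferred compounds 6 h post-plating. Exposure lasted 18 h at 37 C. Signal: One-Glo luminescence.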

[19] = qHTS assay to identify small molecule agonists of the estrogen related receptor signaling pathway with the pleiotropic PPARgamma coactivator (PGC) from Tox21 10K library (AID 1224842); further: nearly all actives have a fitted effect of over 15% in size
In short: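 PGC/ERR reporter cell line, 2,000 cells per well, incubated 6 h at 37 C before 23 nL compound in DMSO was added. After 18 h at 37 C, One-Glo luminescence read following 30 min at room temperature.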

[20] = target: Thyrotropin receptor (Homo sapiens) (UniProt P16473); experiment: qHTS assay to identify small molecule agonists of the thyroid stimulating hormone receptor (TSHR) signaling pathway (AID 1224843; calls by dose curve; further: nearly all actives have a fitted effect of over 45% in size)
Thyrotropin receptor (Homo sapiens), sequence (P16473 whole entry, looked up): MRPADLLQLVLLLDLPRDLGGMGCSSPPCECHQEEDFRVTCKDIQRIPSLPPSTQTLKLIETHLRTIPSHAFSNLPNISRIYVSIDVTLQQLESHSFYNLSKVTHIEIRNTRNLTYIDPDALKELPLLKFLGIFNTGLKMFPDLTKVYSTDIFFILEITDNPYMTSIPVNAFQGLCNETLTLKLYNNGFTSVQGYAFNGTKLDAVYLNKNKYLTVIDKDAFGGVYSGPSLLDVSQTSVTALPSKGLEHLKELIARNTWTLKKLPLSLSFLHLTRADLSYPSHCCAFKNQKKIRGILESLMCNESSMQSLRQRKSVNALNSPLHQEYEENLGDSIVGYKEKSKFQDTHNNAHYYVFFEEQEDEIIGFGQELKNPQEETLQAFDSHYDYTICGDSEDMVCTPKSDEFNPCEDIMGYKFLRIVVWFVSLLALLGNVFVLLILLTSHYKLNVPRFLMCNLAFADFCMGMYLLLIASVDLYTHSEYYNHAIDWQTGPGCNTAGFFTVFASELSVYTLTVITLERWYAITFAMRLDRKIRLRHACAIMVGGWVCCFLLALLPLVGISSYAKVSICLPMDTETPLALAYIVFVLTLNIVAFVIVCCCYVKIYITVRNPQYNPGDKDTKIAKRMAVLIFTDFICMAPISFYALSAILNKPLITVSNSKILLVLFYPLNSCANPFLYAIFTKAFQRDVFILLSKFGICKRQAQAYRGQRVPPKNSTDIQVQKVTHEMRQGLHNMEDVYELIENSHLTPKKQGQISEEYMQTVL
In short: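 HEK293/TSHR, 800 cells/well; cpd 30 min RT; add cAMP-d2 + anti-cAMP-cryptate, 1 h RT; fluorescence read on plate reader. 15-pt titration, n=3.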

Measured: Potency

CCCCSP(=O)(SCCCC)SCCCC
inactive: [1] | [2] | [3] | [4] | [5] | [6] | [7] | [8] | [10]
active: [9] 23.8 µM and 8.63 µM

O=C(O)c1nn(Cc2ccc(Cl)cc2Cl)c2ccccc12
68.1 µM (active) and inactive: [18]
inactive: all other assays above

OC(c1ccc(Cl)cc1)(c1cncnc1)c1ccccc1Cl (stereo not drawn)
active: [5] 27.8 µM and 43.3 µM | [8] 55.4 µM
24.8 µM (active) and inactive: [18]
81.1 µM (active) and inactive: [6]
inactive: [1] | [2] | [4] | [7] | [9] | [19]
27.8 µM (active) and inactive: [3]
62.2 µM (active) and inactive: [17]

Oc1ccc(Cl)cc1Cc1ccccc1
inactive: [4] | [11] | [15] | [6] | [7] | [8] | [17] | [10] | [20]
27.6 µM (active) and inactive: [3]
active: [1] 49 µM and 24.8 µM
55.1 µM (active) and inactive: [2]
31 µM (active) and inactive: [9]

[CH3][Sn]([Cl])([Cl])[Cl]
not listed: [11] | [12] | [13] | [14] | [15] | [16] | [18] | [19]
inactive: all other assays above

CC(C)=CC1C(C(=O)OCc2cccc(Oc3ccccc3)c2)C1(C)C (stereo not drawn)
active: [9] 4.86 µM and 6.68 µM
not listed: [11] | [12] | [13] | [14] | [15] | [16] | [17]
inactive: all other assays above

CCCCOC(=O)COC(=O)c1ccccc1C(=O)OCCCC
active: [6] 12.6 µM and 35.6 µM
not listed: [11] | [12] | [13] | [14] | [15] | [16] | [20]
inactive: all other assays above

O=C1CCCO1
not listed: [11] | [12] | [13] | [14] | [15] | [16] | [17]
inactive: all other assays above

CCC(=O)Nc1ccc(Cl)c(Cl)c1
inactive: [1] | [2] | [3] | [4] | [5] | [6] | [7] | [8] | [17] | [9] | [10]

COc1ccc(C=O)cc1OC
not listed: [11] | [12] | [13] | [14] | [15] | [16] | [20]
inactive: all other assays above

COc1ccc(O)c(C(C)(C)C)c1
inactive: [1] | [2] | [3] | [4] | [5] | [6] | [7] | [8] | [9] | [10]

CCCCC(C#N)(Cn1cncn1)c1ccc(Cl)cc1 (stereo not drawn)
not listed: [11] | [12] | [13] | [14] | [15] | [16] | [20]
inactive: all other assays above

COP(=S)(OC)Oc1ccc(S(=O)(=O)N(C)C)cc1
not listed: [11] | [12] | [13] | [14] | [15] | [16] | [17]
inactive: all other assays above

O=[N+]([O-])/N=C1\NCCN1Cc1ccc(Cl)nc1
not listed: [11] | [12] | [13] | [14] | [15] | [16] | [17]
inactive: all other assays above

c1ccc2c(c1)Nc1ccccc1S2
active: [9] 30.6 µM
not listed: [5] | [6] | [20]
inactive: all other assays above

ClC(Cl)(Cl)Br
not listed: [11] | [12] | [13] | [14] | [15] | [16] | [18] | [19]
inactive: all other assays above
